Source: PubChem
AHR activator: activators of human aryl hydrocarbon receptor; P35869; AHR-responsive luciferase reporter cells, luminescence; activation, % at 5 µM; hit rate 2.5% among 320,000; AID 2796; in the data active = activation above about 47%
Target sequence (P35869 whole entry, looked up): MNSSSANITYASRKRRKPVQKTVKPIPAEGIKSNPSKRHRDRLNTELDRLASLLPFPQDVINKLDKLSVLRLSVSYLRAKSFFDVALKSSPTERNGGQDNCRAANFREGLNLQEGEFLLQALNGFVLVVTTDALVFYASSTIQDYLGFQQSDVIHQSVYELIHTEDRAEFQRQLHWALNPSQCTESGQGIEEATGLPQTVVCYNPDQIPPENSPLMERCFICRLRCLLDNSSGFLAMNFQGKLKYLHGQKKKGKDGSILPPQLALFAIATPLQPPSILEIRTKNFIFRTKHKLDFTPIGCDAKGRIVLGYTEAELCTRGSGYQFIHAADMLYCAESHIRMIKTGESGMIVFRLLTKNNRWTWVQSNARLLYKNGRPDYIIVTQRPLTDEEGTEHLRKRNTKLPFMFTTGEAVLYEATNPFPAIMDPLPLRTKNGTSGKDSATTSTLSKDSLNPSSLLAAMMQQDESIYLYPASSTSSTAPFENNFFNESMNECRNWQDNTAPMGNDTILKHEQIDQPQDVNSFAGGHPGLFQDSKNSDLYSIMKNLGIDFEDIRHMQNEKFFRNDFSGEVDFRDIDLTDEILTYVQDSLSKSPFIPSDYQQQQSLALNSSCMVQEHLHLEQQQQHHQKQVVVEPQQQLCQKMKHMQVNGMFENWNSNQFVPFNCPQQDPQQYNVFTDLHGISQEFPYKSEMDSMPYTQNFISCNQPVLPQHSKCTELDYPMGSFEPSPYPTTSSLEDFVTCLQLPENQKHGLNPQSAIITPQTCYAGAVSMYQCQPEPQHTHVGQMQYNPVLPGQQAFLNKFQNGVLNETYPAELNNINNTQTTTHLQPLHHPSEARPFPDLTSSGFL
HSF1 inh: HSF1 inhibition. hit rate 0.77% among 300,000. AID 2098. NIH3T3-HGL HSE-luciferase, MG132-induced, luminescence 8 h; active compounds read low. activity change, negative = inhibition, % at 7.5 µM (by protocol);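 active = more than half of replicate wells show activity change below -50%, luminescence cut by over half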;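 also: luciferase reports HSF-1 transcriptional activity via heat shock element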
NR0B1 inh: inhibits human nuclear receptor DAX1 | hit rate 0.99% among 340,000 | HEK293 Gal4-DAX1 luciferase reporter, luminescence | inhibition, % at 6.75 µM | P51843;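 active = inhibition above the mean over all tested compounds plus 3 SD, cut at about 4.2% in these data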;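 also: inhibition shows as a rise in luminescence from relieved DAX1 repression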
HSF-1 act: increases HSF-1 driven luciferase reporter signal | NIH3T3-HGL HSF-1 luciferase reporter, MG132, 8 h; 100% = twice DMSO control signal | activation, % at 9 µM | hit rate 1.7% among 300,000 | AID 504408;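 active = mean replicate activation of at least 50% with a set share of replicates each reaching 50%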
FXN GAA850 act: increases GAA850 frataxin promoter reporter activity | HEK293 lucGAA850 FXN promoter luciferase reporter, 24 h; percent of 10 µM SAHA response | activation, % at 6 µM | hit rate 0.56% among 360,000 | AID 540364;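 active = activation above the average of all compounds screened plus 3 SD, cutoff fixed separately per campaign, cut at about 7.5% in these data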
Hits are given with their value. Sampled rows, rich in hits. Any-hit rate of the full collection: about 5.4%.

Screening Cc1ccc(OCc2nnc(SCC(=O)Nc3cccc4ccccc34)n2-c2ccccc2)cc1 returned AHR activator inactive, HSF1 inh inactive, NR0B1 inh inactive, HSF-1 act 73 and FXN GAA850 act inactive.
O=C(CCCSc1nc2ccccc2s1)NCc1ccc2c(c1)OCO2 was read as AHR activator 50, HSF1 inh inactive, NR0B1 inh inactive, HSF-1 act inactive and FXN GAA850 act inactive.
Cc1ccc(N2C(=O)C3N=NN(CC(=O)N4N=C(c5ccccc5)CC4c4ccccc4)C3C2=O)cc1 (stereo not given) was read as AHR activator inactive, HSF1 inh inactive, NR0B1 inh inactive, HSF-1 act inactive and FXN GAA850 act inactive.
Clc1ccc(-c2nc3nc4ccccc4nc3n2Cc2ccco2)cc1 was read as AHR activator 53, NR0B1 inh inactive and FXN GAA850 act inactive.
For Cc1cccc(OCC(=O)NCC(=O)N=Nc2c(O)[nH]c3ccc([N+](=O)[O-])cc23)c1 the results were AHR activator inactive, HSF1 inh inactive, NR0B1 inh 6.1, HSF-1 act inactive and FXN GAA850 act inactive.
For CSc1nsc(SC)c1C(=O)Nc1ccc(Cl)cc1 the results were AHR activator 58, NR0B1 inh inactive and FXN GAA850 act inactive.
`O=S(=O)(c1ccccc1)C(Br)S(=O)(=O)c1ccccc1` gave NR0B1 inh inactive and FXN GAA850 act inactive.
`COc1ccc(NC(=O)[C@@H]2[C@@H]3C(=O)N(C4CCCCC4)C(=O)[C@@H]3C3c4ccccc4C=CN32)cc1` (stereo not given in full) gave AHR activator 90.4, HSF1 inh inactive, NR0B1 inh inactive, HSF-1 act inactive and FXN GAA850 act inactive.
`COc1cc(C#Cc2c(-c3cncn3C)n(C)c3ccc(Br)cc23)cc(OC)c1` gave AHR activator inactive, NR0B1 inh inactive and FXN GAA850 act inactive.
CC(C)(C)c1ccc(C(=O)NCC(=O)N2CCCC2)cc1 was read as AHR activator inactive, HSF1 inh inactive, NR0B1 inh inactive, HSF-1 act inactive and FXN GAA850 act inactive.
For O=C(Oc1ccccc1Cl)C1CCN(C(=O)c2ccc(F)cc2)CC1 the results were AHR activator inactive, HSF1 inh inactive, NR0B1 inh inactive, HSF-1 act inactive and FXN GAA850 act inactive.
For Cc1ccc(C)c(N2CCN(c3ccncc3N)CC2)c1 the results were AHR activator inactive, HSF1 inh inactive, NR0B1 inh inactive, HSF-1 act inactive and FXN GAA850 act inactive.
O=C1C(Cc2ccccc2)Nc2ncnc(N3CCN(c4ccccc4)CC3)c2N1Cc1ccccc1 (stereo not given) was read as AHR activator inactive, HSF1 inh -67, NR0B1 inh inactive, HSF-1 act inactive and FXN GAA850 act inactive.
CCCc1cc(C(=O)Nc2cccnc2Cl)no1 was read as AHR activator inactive, HSF1 inh inactive, NR0B1 inh inactive, HSF-1 act inactive and FXN GAA850 act inactive.
For C/C(=N\NC(=O)c1cc(C)oc1C)c1ccc2c(c1)OCO2 the results were AHR activator inactive, HSF1 inh inactive, NR0B1 inh inactive, HSF-1 act inactive and FXN GAA850 act inactive.
Screening O=C1S/C(=C\c2ccc(N3CCOCC3)o2)C(=O)N1Cc1c(F)cccc1Cl returned AHR activator inactive, HSF1 inh inactive, NR0B1 inh inactive, HSF-1 act 251 and FXN GAA850 act inactive.
`CC(=O)Nc1cncc(-c2ccccc2N(C)C)n1` gave FXN GAA850 act inactive.
For c1ccc(OCCSc2nc3ccccc3o2)cc1 the results were AHR activator inactive, HSF1 inh -61, NR0B1 inh inactive, HSF-1 act inactive and FXN GAA850 act inactive.
`COc1ccc(OC)c(Nc2nc(NCCCN(C)C)nc(N)c2[N+](=O)[O-])c1` gave AHR activator inactive, HSF1 inh inactive, NR0B1 inh inactive, HSF-1 act inactive and FXN GAA850 act inactive.
`Cc1cccc(Nc2nnc(SCC(=O)Nc3ccccc3[N+](=O)[O-])s2)c1` gave AHR activator inactive, HSF1 inh inactive, NR0B1 inh 4.4, HSF-1 act inactive and FXN GAA850 act inactive.
For CCOc1ccc(C2/C(=C(/O)c3ccc4c(c3)CC(C)O4)C(=O)C(=O)N2CCCn2ccnc2)cc1OCC (stereo not given) the results were AHR activator inactive, HSF1 inh inactive, NR0B1 inh inactive, HSF-1 act inactive and FXN GAA850 act inactive.
Cn1ccs/c1=N\C(=O)Nc1cccc(Cl)c1 was read as AHR activator inactive, HSF1 inh inactive, NR0B1 inh inactive, HSF-1 act inactive and FXN GAA850 act inactive.
`CS(=O)(=O)N(CC(=O)NCc1ccccc1)C1CCCCC1` gave AHR activator inactive, HSF1 inh -77, NR0B1 inh inactive, HSF-1 act inactive and FXN GAA850 act inactive.
Screening Oc1ccccc1Cc1c(O)ccc2ccccc12 returned AHR activator inactive, HSF1 inh inactive, NR0B1 inh inactive, HSF-1 act 100.9 and FXN GAA850 act inactive.
`N#C/C(=C1\CCCN1)c1nc2ccccc2c(=O)[nH]1` gave AHR activator inactive, HSF1 inh inactive, NR0B1 inh inactive, HSF-1 act inactive and FXN GAA850 act inactive.
For COc1ccc(-n2nc(C#N)c(Cl)cc2=O)cc1 the results were FXN GAA850 act 33.
Screening CN(C)S(=O)(=O)c1cc(NC(=O)c2ccc(-n3ccnc3)c([N+](=O)[O-])c2)ccc1Cl returned AHR activator 53, HSF1 inh inactive, NR0B1 inh inactive, HSF-1 act inactive and FXN GAA850 act inactive.
`COc1ccc2nc(N=NC3=C(O)CC(C)(C)CC3=O)sc2c1` gave AHR activator inactive, HSF1 inh inactive, NR0B1 inh inactive, HSF-1 act inactive and FXN GAA850 act inactive.
`COc1ccccc1/C=C/C=N/n1c(-c2n[nH]c3c2CCC3)n[nH]c1=S` gave AHR activator 55, HSF1 inh inactive, HSF-1 act inactive and FXN GAA850 act inactive.
`CCc1nc2ccc(C(=O)N3CCN(S(=O)(=O)CC)CC3)cn2c1N(C)C(=O)c1cccc(OC)c1` gave FXN GAA850 act inactive.
`CCCn1cnc2cc(NCc3ccc(Br)cc3)ccc21` gave AHR activator 86.9, HSF1 inh inactive, NR0B1 inh inactive, HSF-1 act inactive and FXN GAA850 act inactive.
For COC(=O)/C=C/C(=O)Nc1cccc(C(F)(F)F)c1 the results were AHR activator inactive, HSF1 inh inactive, NR0B1 inh inactive, HSF-1 act 93 and FXN GAA850 act inactive.
CCOC(=O)c1cc(-c2ccccc2C)nn1CC1CC(c2cccnc2)=NO1 (stereo not given) was read as AHR activator inactive, NR0B1 inh inactive and FXN GAA850 act inactive.
Screening Cc1ccc(N(C(=O)c2snc(C(N)=O)c2N)C(C(=O)NCC2CCCO2)c2ccc(C)o2)c(C)c1 (stereo not given) returned AHR activator inactive, HSF1 inh inactive, NR0B1 inh inactive, HSF-1 act inactive and FXN GAA850 act inactive.
